Experimental findings from PubChem BioAssay (EPA / NIEHS) are described below.

Records with an inconclusive call do not appear. Active and inactive are the calls of the source. The calls were made as follows: active = hit-call score of the fitted dose curve at least 0.9, where 1 is the maximum; inconclusive = response in the unintended direction; inactive = score below 0.9.

The target of this test is human Phosphoinositide 3-kinase alpha (PI3Ka), PIK3CA (gene 5290) (UniProt P42336). Nature of the test: NVS_ENZ_hPI3Ka: NovaScreen (NVS) Enzymatic Assay for human Phosphoinositide 3-kinase alpha (PI3Ka) (AID 2283196). How it is done: NVS_ENZ_hPI3Ka is a biochemical, single-readout assay that uses extracted gene-proteins in a cell-free assay. Measurements were taken 1 hour after chemical dosing in a 384-well plate.NVS_ENZ_hPI3Ka is one of one assay component(s) measured or calculated from the NVS_ENZ_hPI3Ka assay. It is designed to make measurements of enzyme activity, a form of enzyme reporter, as detected with fluorescence intensity signals by Fluorescence and electrophoretic mobility shift technology.Data from the assay component NVS_ENZ_hPI3Ka was analyzed into 1 assay endpoint. This assay endpoint, NVS_ENZ_hPI3Ka, was analyzed in the positive analysis fitting direction relative to DMSO as the negative control and baseline of activity. Using a type of enzyme reporter, loss-of-signal activity can be used to understand changes in the enzymatic activity as they relate to the gene PIK3CA. Furthermore, this assay endpoint can be referred to as a primary readout, because this assay has produced multiple assay endpoints where this one serves a enzymatic activity function. To generalize the intended target to other relatable targets, this assay endpoint is annotated to the kinase intended target family, where the subfamily is phosphoinositol kinase.
Chain of human Phosphoinositide 3-kinase alpha (PI3Ka), PIK3CA (gene 5290) (P42336 whole entry, looked up): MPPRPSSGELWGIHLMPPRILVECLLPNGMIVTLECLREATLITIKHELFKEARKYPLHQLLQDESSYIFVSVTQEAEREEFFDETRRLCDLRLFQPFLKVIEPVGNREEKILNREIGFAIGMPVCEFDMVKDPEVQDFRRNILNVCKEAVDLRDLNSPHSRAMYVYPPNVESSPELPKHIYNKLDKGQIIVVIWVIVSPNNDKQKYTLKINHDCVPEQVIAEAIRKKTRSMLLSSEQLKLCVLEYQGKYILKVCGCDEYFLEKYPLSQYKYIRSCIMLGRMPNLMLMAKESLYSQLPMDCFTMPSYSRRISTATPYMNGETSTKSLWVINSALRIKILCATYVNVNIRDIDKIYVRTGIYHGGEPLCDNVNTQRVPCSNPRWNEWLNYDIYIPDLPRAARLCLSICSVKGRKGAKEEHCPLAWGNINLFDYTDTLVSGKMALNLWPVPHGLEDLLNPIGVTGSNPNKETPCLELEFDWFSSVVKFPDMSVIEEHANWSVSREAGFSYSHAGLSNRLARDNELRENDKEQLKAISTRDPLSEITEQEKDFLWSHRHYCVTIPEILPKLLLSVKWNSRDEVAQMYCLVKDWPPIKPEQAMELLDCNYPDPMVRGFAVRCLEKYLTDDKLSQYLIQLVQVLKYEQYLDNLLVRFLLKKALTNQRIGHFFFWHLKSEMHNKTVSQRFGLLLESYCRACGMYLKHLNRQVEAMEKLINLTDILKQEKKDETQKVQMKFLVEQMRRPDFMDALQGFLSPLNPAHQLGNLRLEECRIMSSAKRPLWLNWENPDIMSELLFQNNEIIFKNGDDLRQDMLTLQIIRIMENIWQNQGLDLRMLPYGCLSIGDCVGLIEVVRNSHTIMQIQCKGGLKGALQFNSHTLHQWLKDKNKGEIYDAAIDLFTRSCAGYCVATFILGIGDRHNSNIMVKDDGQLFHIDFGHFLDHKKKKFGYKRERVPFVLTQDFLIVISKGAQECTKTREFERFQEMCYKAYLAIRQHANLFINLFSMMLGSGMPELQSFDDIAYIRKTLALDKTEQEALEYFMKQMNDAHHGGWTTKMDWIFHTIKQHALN
Binding assays used specific radioligands (tritiated, iodinated) with non-radioactive competitive displacement ligands in agonist or antagonist protocols (as indicated) and various reference compounds and inhibitors to titrate specific binding to receptors and transporters. Most enzyme assays (CYPs, kinases, phosphatases, proteases, HDACs) used recombinant protein and specific substrates (fluorescence mostly, some colorimetric and radioactive) and inhibitors, followed by a biochemical separation of substrate and product. All assays for the biochemical HTS were initially run in duplicate at a single concentration (10 uM for CYP450 assays and 25 uM for all others). Assay-chemical combinations meeting a pre-defined threshold (e.g., 30% inhibition and other criteria defined below) were then run in singleton concentration-response format with maximum concentration of 20 uM for CYPs and 50 uM for all others. Each assay was run with positive and negative controls, and concurrent controls on every plate. The follow-up (secondary) screen tested active chemical-pairs in concentration series, as well as a few additional assays not tested in the primary screen, some selected negative inactives, and several cases re-run in the concentration series for confirmatory purposes.
With `CCO[Si](CCCS)(OCC)OCC`, the compound was classed as inactive.

With `CC(=O)/C=C/C1=C(C)CCCC1(C)C`, the compound was called inactive.

As for `COC(=O)OC`, the outcome was inactive.

As for `O=C1OC2(c3cc(Br)c(O)c(Br)c3Oc3c2cc(Br)c(O)c3Br)c2c(Cl)c(Cl)c(Cl)c(Cl)c21`, the AC50 is 1860 nM (active).

For the compound `CCCCC(CC)COCCC#N` (configuration not stated), the result was inactive.

`CCCCC/C=C/C=C/C=O`: the outcome was inactive.

In the case of `CCn1c2ccccc2c2cc(N)ccc21`, the AC50 is 9320 nM (active).

For `C#C[C@]1(O)CC[C@H]2[C@@H]3CCC4=Cc5oncc5C[C@]4(C)[C@H]3CC[C@@]21C`, the compound was called inactive.

As for `COC(=O)c1ccc(C)cc1`, the call was inactive.

With `N#Cc1ccccc1`, the call was inactive.

`CC1CCC2CC1C2(C)C` (configuration not stated): the AC50 is 1820 nM (active).

Regarding `O=C=NC1CCC(CC2CCC(N=C=O)CC2)CC1` (configuration not stated), the compound was classed as inactive.

The term AC50 denotes the concentration at which the activity in the assay is half-maximal.
